Experimental findings from PubChem BioAssay (Tox21) are described below.

Where “and” joins values, the source holds several entries; their conditions need not be identical. Equal entries are not always repeated. Records with an inconclusive call do not appear. Calls of active or inactive are those of the source. Unless noted, calls come from the whole dose curve; as a rule, active = well fitted curve in the direction sought with a large enough effect in the repeat runs; inconclusive = weak or mixed curves; inactive = no such curve, though single readings can be large; an effect the other way counts as inactive or inconclusive.

The nature of test [1]: qHTS assay to identify aromatase inhibitors - cell viability counter screen (AID 743084).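 Note: cells stimulated with testosterone during compound exposure; nearly all actives have a fitted effect of over 55% in size.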 Note: potency is the fitted concentration of half-maximal effect. On the technique in general: In qHTS, concentration-response curves come from the screen itself.
Test [2] has as its target Aryl hydrocarbon receptor (Homo sapiens) (UniProt P35869). Briefly: qHTS assay to identify small molecule that activate the aryl hydrocarbon receptor (AhR) signaling pathway (AID 743085).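 For activation: HG2L7.5c1 human HepG2 liver cells with stably integrated DRE-driven firefly reporter; series mostly up to about 70 µM.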 Note: nearly all actives have a fitted effect of over 15% in size. Note: potency is the fitted concentration of half-maximal effect. The method, boiled down: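 Compounds were tested in HepG2 hepatocellular carcinoma cells harbouring a stably integrated luciferase gene under control of 20 DREs. Increased reporter signal after 24 h treatment at 37C was taken as AhR activation.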

A short description of test [3]: qHTS assay to identify small molecule that activate the aryl hydrocarbon receptor (AhR) signaling pathway - cell viability counter screen (AID 743086).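 Note: HepG2 liver cells carrying the AhR DRE luciferase reporter; series mostly up to about 70 µM; nearly all actives have a fitted effect of over 45% in size.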 Summed up: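 HepG2-AhR-luc (HG2L7.5c1) cells, 4000/well, treated 24 h at 37 C with compound; viability measured as CellTiter-Fluor fluorescence after 30 min in the same wells as the luciferase read.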
Test [4] in a line: qHTS assay to identify small molecule antagonists of the peroxisome proliferator-activated receptor gamma (PPARg) signaling pathway - cell viability counter screen (AID 743194). Note: nearly all actives have a fitted effect of over 55% in size. Note: potency is the fitted concentration of half-maximal effect. The method, boiled down: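 Cytotoxicity counter screen in PPARg-bla HEK293H cells, same wells as reporter assay. Compounds plus 50 nM rosiglitazone (final) for 17 h at 37 C, then viability read by CellTiter-Glo luminescence.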

Test [5] can be described thus: qHTS assay for small molecule agonists of the antioxidant response element (ARE) signaling pathway - cell viability counter screen (AID 743203; calls by dose curve; note: nearly all actives have a fitted effect of over 55% in size; note: potency is the fitted concentration of half-maximal effect). The method, boiled down:
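Luminescence read-out (CellTiter-Glo, 30 min at room temperature) measured cell viability in the same wells as the ARE beta-lactamase reporter. HepG2 ARE-bla cells were treated with compounds for 16 hrs at 37C/5% CO2.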

Test [6] is described as follows: qHTS assay for small molecule activators of the heat shock response signaling pathway (AID 743210; active = well fitted activation curve with a large enough effect in the signal ratio in the repeat runs, with a control signal flat, not every such curve was filed as active; the % refers to the signal ratio;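 note: HeLa cells with beta-lactamase reporter driven by heat shock elements; series mostly up to about 63 µM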). Summed up:
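Beta-lactamase reporter read-out: FRET substrate fluorescence after 2.5 h at RT, following 5 h compound treatment at 37 C of HeLa cells carrying HSE-driven bla reporter; quantitative HTS format.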

The nature of test [7]: qHTS assay to identify small molecule agonists of the peroxisome proliferator-activated receptor delta (PPARd) signaling pathway - cell viability counter screen (AID 743211). Note: nearly all actives have a fitted effect of over 55% in size. Note: potency is the fitted concentration of half-maximal effect. The method, boiled down: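 Counter screen for cytotoxicity run in parallel with the PPARd reporter screen. Beta-lactamase reporter HEK293H cells exposed to compounds 17 h; ATP-based CellTiter-Glo luminescence quantified viability.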

Test [8] has as its target Peroxisome proliferator-activated receptor delta (Homo sapiens) (UniProt Q03181). In words: qHTS assay to identify small molecule agonists of the peroxisome proliferator-activated receptor delta (PPARd) signaling pathway (AID 743212; calls by dose curve). The method, boiled down: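 Read-out: beta-lactamase FRET fluorescence after 2 h room-temperature incubation with LiveBLAzer B/G substrate. Cells were HEK293H carrying a UAS-bla reporter for PPARd, treated at 37 C with DMSO-dissolved compounds.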

Test [9] in a line: qHTS assay to identify small molecule antagonists of the peroxisome proliferator-activated receptor delta (PPARd) signaling pathway - cell viability counter screen (AID 743213). Note: nearly all actives have a fitted effect of over 50% in size. Note: potency is the fitted concentration of half-maximal effect. The method, boiled down:
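Viability counter-screen, qHTS format: PPARd-bla HEK293H, L165041 300 nM final, 17 h compound exposure at 37 C, CellTiter-Glo luminescence after 30 min RT.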

The target of test [10] is Peroxisome proliferator-activated receptor delta (Homo sapiens) (UniProt Q03181). Briefly: qHTS assay to identify small molecule antagonists of the peroxisome proliferator-activated receptor delta (PPARd) signaling pathway (AID 743215; active = well fitted inhibition curve with a large enough effect in the signal ratio in the repeat runs, not every such curve was filed as active; the % refers to the signal ratio;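 note: cells stimulated with agonist L165041 at 300 nM final during compound exposure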; note: potency is the fitted concentration of half-maximal effect). Summed up: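 HEK293H GeneBLAzer PPARd UAS-bla reporter cells; cpd + L165041 300 nM final, 17 h 37 C; LiveBLAzer B/G FRET substrate 2 h RT; fluorescence intensity read-out. Antagonist mode.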
Chain of Peroxisome proliferator-activated receptor delta (Homo sapiens) (Q03181 whole entry, looked up): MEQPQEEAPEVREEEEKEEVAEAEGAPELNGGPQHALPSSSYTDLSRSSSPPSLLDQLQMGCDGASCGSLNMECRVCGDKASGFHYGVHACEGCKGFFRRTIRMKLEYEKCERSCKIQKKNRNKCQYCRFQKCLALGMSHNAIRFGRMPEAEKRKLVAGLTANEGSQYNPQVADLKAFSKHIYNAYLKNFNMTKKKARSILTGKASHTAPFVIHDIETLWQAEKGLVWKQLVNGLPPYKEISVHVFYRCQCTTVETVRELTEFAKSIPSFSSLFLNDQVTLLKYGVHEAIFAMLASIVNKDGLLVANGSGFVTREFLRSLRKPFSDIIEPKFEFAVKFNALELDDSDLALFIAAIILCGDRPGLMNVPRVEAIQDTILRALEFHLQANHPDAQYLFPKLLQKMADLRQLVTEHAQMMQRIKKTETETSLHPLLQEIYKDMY

In test [11] the target is Vitamin D3 receptor (Homo sapiens) (UniProt P11473). In words: qHTS assay to identify small molecule agonists of the vitamin D receptor (VDR) signaling pathway (AID 743222; calls by dose curve). Summed up:
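Beta-lactamase reporter readout (LiveBLAzer B/G FRET, 2 h RT) in VDR-bla cells after 16 h compound treatment at 37C, 5% CO2; cells pre-incubated 4 h before pin transfer of DMSO solutions.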

The target in test [12] is Peroxisome proliferator-activated receptor gamma (Homo sapiens) (UniProt P37231). In words: qHTS assay to identify small molecule agonists of the peroxisome proliferator-activated receptor gamma (PPARg) signaling pathway (AID 743094; active = well fitted activation curve with a large enough effect in the signal ratio in the repeat runs, not every such curve was filed as active; the % refers to the signal ratio). The method, boiled down:
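HEK293H PPARg-bla cells, 5 h settle at 37C/5% CO2; compound (DMSO) 17 h, 37C; B/G FRET substrate 1 h RT; fluorescence intensity read-out. qHTS format.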

A short description of test [13]: qHTS assay for small molecule activators of the heat shock response signaling pathway - cell viability counter screen (AID 743209). Note: nearly all actives have a fitted effect of over 50% in size. The method, boiled down:
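HSE-bla HeLa; 1500 cells/well; overnight 37 C, 5% CO2; compound 5 h 37 C; LiveBLAzer B/G substrate 2.5 h RT; CellTiter-Glo 30 min RT; luminescence.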

For test [14], the target named is Bile acid receptor (Homo sapiens) (UniProt Q96RI1). In words: qHTS assay to identify small molecule antagonists of the farnesoid-X-receptor (FXR) signaling pathway (AID 743217; active = well fitted inhibition curve with a large enough effect in the signal ratio in the repeat runs, not every such curve was filed as active; the % refers to the signal ratio; note: potency is the fitted concentration of half-maximal effect). Summed up:
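Read-out: beta-lactamase FRET fluorescence (LiveBLAzer B/G substrate, 2 h, room temperature) in GeneBLAzer FXR-UAS-bla HEK 293T cells. Compounds were co-dosed with 50 uM chenodeoxycholic acid (final) and incubated 16 h at 37 °C.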

Test [15] in a line: qHTS assay to identify small molecule agonists of the farnesoid-X-receptor (FXR) signaling pathway - cell viability counter screen (AID 743218). Note: nearly all actives have a fitted effect of over 45% in size. Note: potency is the fitted concentration of half-maximal effect. Summed up:
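Luminescence from CellTiter-Glo, read after 30 min at RT, reports viability of GeneBLAzer FXR-UAS-bla HEK 293T cells treated 16 h with compounds in the wells used for the beta-lactamase reporter.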

Test [16] addresses Bile acid receptor (Homo sapiens) (UniProt Q96RI1). Briefly: qHTS assay to identify small molecule agonists of the farnesoid-X-receptor (FXR) signaling pathway (AID 743220; active = well fitted activation curve with a large enough effect in the signal ratio in the repeat runs, not every such curve was filed as active; the % refers to the signal ratio). The method, boiled down:
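FXR-UAS-bla HEK 293T cells carrying a UAS-driven beta-lactamase reporter were plated for 5 h at 37C/5% CO2, then exposed to DMSO-dissolved Tox21 10K compounds for 16 h at 37C. A LiveBLAzer B/G FRET substrate was loaded for 2 h at room temperature before fluorescence reading.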

The nature of test [17]: qHTS assay to identify small molecule antagonists of the farnesoid-X-receptor (FXR) signaling pathway - cell viability counter screen (AID 743221; active = well fitted cell-killing curve with a large enough effect in the repeat runs, not every such curve was filed as active; note: nearly all actives have a fitted effect of over 50% in size). The method, boiled down: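 Multiplexed counter screen: viability of FXR-bla HEK 293T cells under agonist stimulation by chenodeoxycholic acid (50 uM, final) and test compound for 16 h at 37 C, measured by CellTiter-Glo luminescence in the reporter wells.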

The target in test [18] is Vitamin D3 receptor (Homo sapiens) (UniProt P11473). In words: qHTS assay to identify small molecule antagonists of the vitamin D receptor (VDR) signaling pathway (AID 743223; active = well fitted inhibition curve with a large enough effect in the signal ratio in the repeat runs, not every such curve was filed as active; the % refers to the signal ratio; note: potency is the fitted concentration of half-maximal effect). The method, boiled down:
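Cells carrying a VDR-driven beta-lactamase reporter (VDR-bla) were co-treated with compound and 3 nM final 1alpha,25-dihydroxyvitamin D3 for 16 h at 37C; reporter activity was measured as FRET substrate fluorescence after 2 h at room temperature.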

A short description of test [19]: qHTS assay for small molecule agonists of the antioxidant response element (ARE) signaling pathway (AID 743202; active = well fitted activation curve with a large enough effect in the signal ratio in the repeat runs, not every such curve was filed as active; the % refers to the signal ratio; note: potency is the fitted concentration of half-maximal effect). The method, boiled down:
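HepG2 ARE-bla reporter line, 2,000 cells/well; 5 h preincubation 37 C/5% CO2; compound (DMSO) 16 h 37 C; B/G FRET substrate 2 h RT; fluorescence intensity.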

Test [20] addresses Peroxisome proliferator-activated receptor gamma (Homo sapiens) (UniProt P37231). In words: qHTS assay to identify small molecule antagonists of the peroxisome proliferator-activated receptor gamma (PPARg) signaling pathway (AID 743191; calls by dose curve; note: series mostly up to about 63 µM; nearly all actives have a fitted effect of over 30% in size). Summed up: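 GeneBLAzer PPARg UAS-bla HEK293H cells, 5 h post-plating, exposed to compounds 17 h at 37C. LiveBLAzer B/G FRET substrate added for 1 h at room temperature; beta-lactamase reporter read by fluorescence intensity.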

Chain of Peroxisome proliferator-activated receptor gamma (Homo sapiens) (P37231 whole entry, looked up): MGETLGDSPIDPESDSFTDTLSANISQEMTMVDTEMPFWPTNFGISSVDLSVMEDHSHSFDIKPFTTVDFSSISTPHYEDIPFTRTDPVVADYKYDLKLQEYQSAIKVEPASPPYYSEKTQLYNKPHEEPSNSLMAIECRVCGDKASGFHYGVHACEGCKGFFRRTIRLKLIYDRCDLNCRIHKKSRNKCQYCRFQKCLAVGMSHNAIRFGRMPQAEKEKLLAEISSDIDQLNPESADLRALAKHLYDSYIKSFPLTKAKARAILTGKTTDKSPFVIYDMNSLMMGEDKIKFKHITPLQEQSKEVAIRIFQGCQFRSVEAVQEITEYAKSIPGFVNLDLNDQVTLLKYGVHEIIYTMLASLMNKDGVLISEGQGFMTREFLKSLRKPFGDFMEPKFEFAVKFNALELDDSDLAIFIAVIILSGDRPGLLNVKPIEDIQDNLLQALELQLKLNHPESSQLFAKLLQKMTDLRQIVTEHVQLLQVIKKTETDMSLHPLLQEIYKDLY
Chain of Aryl hydrocarbon receptor (Homo sapiens) (P35869 whole entry, looked up): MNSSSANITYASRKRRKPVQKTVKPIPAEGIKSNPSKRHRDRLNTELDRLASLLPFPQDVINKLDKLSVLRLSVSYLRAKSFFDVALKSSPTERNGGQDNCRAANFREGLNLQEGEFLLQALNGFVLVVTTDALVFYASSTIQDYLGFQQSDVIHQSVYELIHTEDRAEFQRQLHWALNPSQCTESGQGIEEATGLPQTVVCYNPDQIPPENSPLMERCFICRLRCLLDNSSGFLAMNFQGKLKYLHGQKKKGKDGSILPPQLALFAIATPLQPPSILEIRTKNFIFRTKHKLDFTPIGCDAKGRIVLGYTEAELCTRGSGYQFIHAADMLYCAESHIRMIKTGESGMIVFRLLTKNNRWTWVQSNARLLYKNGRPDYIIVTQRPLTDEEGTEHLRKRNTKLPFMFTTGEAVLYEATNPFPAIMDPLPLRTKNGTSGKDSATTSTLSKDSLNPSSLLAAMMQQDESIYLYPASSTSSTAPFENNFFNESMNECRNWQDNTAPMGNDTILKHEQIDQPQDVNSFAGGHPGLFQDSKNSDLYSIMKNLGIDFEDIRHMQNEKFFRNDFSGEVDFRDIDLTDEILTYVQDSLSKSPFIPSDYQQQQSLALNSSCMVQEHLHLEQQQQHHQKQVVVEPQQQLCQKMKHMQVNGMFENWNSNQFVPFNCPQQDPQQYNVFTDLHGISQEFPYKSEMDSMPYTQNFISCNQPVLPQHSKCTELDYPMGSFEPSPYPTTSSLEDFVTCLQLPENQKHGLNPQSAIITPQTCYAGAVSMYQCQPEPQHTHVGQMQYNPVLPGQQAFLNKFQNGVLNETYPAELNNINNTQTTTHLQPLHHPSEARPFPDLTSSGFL
Chain of Vitamin D3 receptor (Homo sapiens) (P11473 whole entry, looked up): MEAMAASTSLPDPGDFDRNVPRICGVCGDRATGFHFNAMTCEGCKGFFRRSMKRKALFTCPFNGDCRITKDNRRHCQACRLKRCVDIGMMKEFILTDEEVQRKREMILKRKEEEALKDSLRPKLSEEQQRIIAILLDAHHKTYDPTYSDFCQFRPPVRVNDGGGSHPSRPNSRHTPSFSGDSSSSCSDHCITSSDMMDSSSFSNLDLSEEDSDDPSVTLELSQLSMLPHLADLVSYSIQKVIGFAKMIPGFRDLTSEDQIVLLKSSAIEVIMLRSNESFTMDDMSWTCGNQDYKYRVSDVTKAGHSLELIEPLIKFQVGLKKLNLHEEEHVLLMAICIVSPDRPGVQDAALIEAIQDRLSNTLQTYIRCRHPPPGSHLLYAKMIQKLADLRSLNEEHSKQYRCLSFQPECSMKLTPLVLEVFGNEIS
Chain of Bile acid receptor (Homo sapiens) (Q96RI1 whole entry, looked up): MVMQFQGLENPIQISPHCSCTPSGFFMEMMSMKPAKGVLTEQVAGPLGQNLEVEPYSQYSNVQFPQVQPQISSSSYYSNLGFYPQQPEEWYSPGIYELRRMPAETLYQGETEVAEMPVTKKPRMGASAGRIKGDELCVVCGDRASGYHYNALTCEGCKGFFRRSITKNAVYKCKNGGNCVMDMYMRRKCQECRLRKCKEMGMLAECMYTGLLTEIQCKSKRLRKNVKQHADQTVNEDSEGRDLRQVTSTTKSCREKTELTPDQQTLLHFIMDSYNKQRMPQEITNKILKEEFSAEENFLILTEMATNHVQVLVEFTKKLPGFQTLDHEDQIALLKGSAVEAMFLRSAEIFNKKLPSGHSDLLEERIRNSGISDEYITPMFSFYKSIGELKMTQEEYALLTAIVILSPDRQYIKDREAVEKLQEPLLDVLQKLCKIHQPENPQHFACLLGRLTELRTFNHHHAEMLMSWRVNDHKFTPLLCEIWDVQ

As for `O=c1[nH]c2ccc(Cl)cc2o1`, the Potency result in [1], in test [2], in [3], in test [4], in test [5] and in [6] was “inactive” in each case. Also, the Potency entry in test [7], in [8], in test [9], in [10] and in test [11] was “inactive” throughout.
As to `O=C1c2ccccc2C(=O)c2c(O)c(O)cc(O)c21`, the Potency in test [1] was 27.3 µM (active); in [2], 10.9 µM (active). Moreover, the Potency entry in [12], in test [4], in [5], in test [13], in test [6] and in test [7] was “inactive” throughout. For the same molecule, the Potency entry in test [8], in test [9], in test [14], in test [15], in test [16] and in test [17] was “inactive” each time. The Potency result in test [11] and in test [18] was “inactive” in each case.
Consider `CC(C)C(O)(c1ccc(OC(F)(F)F)cc1)c1cncnc1` (configuration not stated), for which the Potency result in test [1], in test [2], in [3], in [4], in test [5] and in test [13] was “inactive” each time. In addition, the Potency result in test [7], in test [15], in test [17], in [11] and in [18] was “inactive” throughout.
On to `O=C(CCc1ccc(O)cc1)c1c(O)cc(O)cc1O`, for which the Potency entry in test [1], in test [2], in test [3], in test [13], in [7] and in test [8] was “inactive” in each case. For the same molecule, the Potency result in test [9], in [10], in test [14], in [15], in [16] and in [17] was “inactive” each time. Further, the Potency entry in test [18] was “inactive”. The Potency in [19] is 31.3 µM (active).
Take `C=Cc1ccc(S(=O)(=O)O)cc1`: the Potency result in test [1], in test [2], in test [3], in test [13], in test [7] and in test [10] was “inactive” throughout. Also, the Potency entry in [18] is “inactive”.
With `O=C=Nc1ccc(Cl)c(Cl)c1`, the Potency result in test [1], in [3], in test [4], in test [5], in [6] and in test [8] was “inactive” each time. Moreover, the Potency result in test [14], in test [16] and in test [18] was “inactive” each time. Besides, the Potency was 47.8 µM (active) in test [2] and 30.4 µM (active) in test [15].
Take `c1csc(SSc2cccs2)c1`: the Potency entry in [1], in test [2], in test [20], in test [4], in test [19] and in [5] was “inactive” each time. Besides, the Potency entry in test [9], in [15], in test [11] and in test [18] was “inactive” each time.
Turning to `Clc1ccc(Nc2nnc(Cc3ccncc3)c3ccccc23)cc1`, the Potency entry in [1], in test [12], in [13], in [6], in [7] and in test [9] was “inactive” each time. For the same molecule, the Potency result in test [16] and in test [18] was “inactive” throughout. In addition, the Potency is 1.5 µM (active) and 841 nM (active) in [2]; 21.1 µM (active) in test [19].
For `Cc1ccc(Cl)c(Nc2ccccc2C(=O)O)c1Cl`, the Potency result in [1], in [2], in test [3], in test [4], in test [19] and in [5] was “inactive” throughout. The Potency result in [6], in test [7], in test [9], in test [14], in test [15] and in test [16] was “inactive” each time. The Potency entry in test [17] is “inactive”.
For the molecule `COc1cc(C(=O)NC2CCN(C)CC2)ccc1Nc1ncc2c(n1)N(C1CCCC1)CC(F)(F)C(=O)N2C`, the Potency in test [1] is 25 µM (active); in test [4] it was 50.4 µM (active); in test [5], 28.1 µM (active); in test [7] it was 11.3 µM (active); in [9], 7.11 µM (active); in test [10] it was 14.2 µM (active). The figures for the Potency in test [14], in test [15] and in test [18] were 22.5 µM (active), 17.9 µM (active) and 6.34 µM (active), respectively. The Potency result in test [2], in test [12], in test [6], in test [8] and in [11] was “inactive” in each case.
